Test results taken from PubChem BioAssay AID1745847 (National Center for Advancing Translational Sciences (NCATS), 2022).
Among all 2,100 compounds or so, about 670 (32%) were called active. Another 50% or so got no clear call; they are omitted. Calls follow the shape of the dose curve; as a rule, active = well fitted inhibition curve with a large enough effect; inconclusive = small, poorly fitted or top-dose-only effect; inactive = no such curve, though single readings can be large or run the other way. The list shows a part of the results.

experiment: CMV-Luciferase Counterscreen for Inhibitors of ATXN expression; settings: HEK-293 CMV-luciferase reporter, luminescence, 24 h; series mostly up to 57.5 µM; also: nearly all actives have a fitted effect of over 55% in size
% is scaled to controls: 0 for no effect and ±100 for the full control effect; potency is read from the fitted curve at half-maximal effect.

Structure (SMILES) | Potency | activity change, negative = inhibition
CC(C)(C)OC(=O)N1CCC(c2c(C(=O)NCC3CCN(C4CCCC4)C3)cnn2-c2cccc(Cl)c2)CC1 (configuration not stated) |  | -22.1% [at 11.4 µM] (inactive)
Clc1ccc(-c2cc(C3CCNCC3)[nH]n2)c(Cl)c1 | inactive | 
CCCCOc1ccc(NC2=NC3(CCCC3)N=C(N)N2)cc1 | inactive | 
Cc1nc(-c2c(C(F)(F)F)noc2-c2ccc(O)cc2O)cs1 | 11.2 µM (active) | 
NNc1ncnc2scc(-c3ccc(Cl)cc3)c12 | 25.1 µM (active) | 
O=C(/C=C\c1ccccc1)NCC(=O)N/N=C/c1ccc(O)cc1O | 25.1 µM (active) | 
CC(C)Nc1nc(-c2ccccn2)nc(-c2ccccc2)c1C#N | inactive | 
CSc1sc(-c2nnc(SCC(=O)Nc3ccc(Cl)cc3)n2C)c2c1C=CCC2 |  | -19.8% [at 11.4 µM] (inactive)
CCCC(=O)Nc1c(C(=O)OCC)[nH]c2ccccc12 |  | -4.94% [at 11.4 µM] (inactive)
Cc1sc2nc(CN3CCCC3)nc(N3CCC(C(N)=O)CC3)c2c1C | inactive | 
O=c1cc(-c2ccccc2Cl)oc2c([N+](=O)[O-])c(O)cc(O)c12 | 1.26 µM (active) | 
C=CCOC(=O)C1=C(C)NC(SCC)=C(C#N)C1c1ccc(Cl)cc1 (configuration not stated) | 20 µM (active) | 
Nc1nc(NCCc2ccccc2)nc(NCc2ccccc2)c1[N+](=O)[O-] | inactive | 
Cc1cc2oc3ccc(NCCC4CCCN4C)cc3c(=O)c2cc1C (configuration not stated) | inactive | 
O=C(c1ccc(-c2nnc(Nc3cccc(Cl)c3)c3ccccc23)cc1)N1C[C@H]2C[C@H](C1)c1cccc(=O)n1C2 |  | 46% [at 11.4 µM] (inactive)
CCN1CCS/C1=C\C=C\C1=[N+](CC)CCS1 | 3.98 µM (active) | 
COc1ccc(-c2csc(NC(=O)c3ccc(OCC(=O)N4CCOCC4)c(OC)c3)n2)cc1OC | 14.1 µM (active) | 
Cc1nc2cc(NC(=O)CSc3nc4c(C)cccc4cc3C#N)ccc2s1 | inactive | 
Cc1ccc(NC(=O)CCC(=O)c2cc(C)sc2C)nc1 | inactive | 
Cc1cc(C)c2nc(NNC(=O)c3ccc(S(=O)(=O)N4CCc5ccccc5C4)cc3)sc2c1 | 3.16 µM (active) | 
Cc1cc(NCc2ccccn2)n2nc(C)c(-c3ccc(Cl)cc3)c2n1 | 20 µM (active) | 
C=CCn1c(COc2ccccc2)nnc1SC(C)C(=O)N/N=C/c1cc(Cl)ccc1O (configuration not stated) | 10 µM (active) | 

Structure (SMILES) | Potency | activity change, negative = inhibition
CC[n+]1ccccc1/C=C1\Sc2ccc(C)cc2N1C | 6.31 µM (active) | 
CN(CC(=O)Nc1ccc(Cl)c(C(F)(F)F)c1)C(=O)c1cccnc1Sc1ccccc1 | inactive | 
Oc1ccc(Cl)c2cccnc12 | inactive | 
Cn1cc(/C=C/c2cc[n+](C)cc2)c2cc(F)ccc21 | 11.2 µM (active) | 
C=CCNc1oc(-c2ccc(Cl)cc2)nc1C#N | inactive | 
COc1cc2c(O)c3c(c(-c4ccc5c(c4)OCO5)c2cc1OC)C(=O)OC3 |  | 16.4% [at 11.4 µM] (inactive)
COc1ccc(Nc2c3ccccc3nc3ccccc23)cc1 | 10 µM (active) | 
CC(=O)N1CCN(c2ccc(Oc3ccc([N+](=O)[O-])c(C(F)(F)F)c3)cc2)CC1 | 7.94 µM (active) | 
CCN1CCN(c2ccc(S(=O)(=O)N3CCCCC3)cc2NC(=O)c2ccc([N+](=O)[O-])s2)CC1 | 3.16 µM (active) | 
COc1cccc(C=NNC(=O)c2ccncc2)c1O | 15.8 µM (active) | 
COc1cc(/C=C/C(O)=C/C(=O)/C=C/c2ccc(O)cc2)ccc1O |  | -3.01% [at 11.4 µM] (inactive)
Cc1cc(C)cc(NS(=O)(=O)c2ccc3c(c2)c(=O)n(C)c(=O)n3C)c1 | 11.2 µM (active) | 
CCCCCCn1c2c(c(=N)c3c1CCC3)CCC2 | 2.51 µM (active) | 
O=C(Nc1ccc2c(c1)CCC2)C1CCN(c2c3c(nc4ncnn24)CCC3)CC1 | 7.08 µM (active) | 
NNC(=O)c1nc(-c2ccccc2)cc(-c2ccccc2)n1 | inactive | 
COc1ccc(Cc2nnc(N/N=C/c3ccccc3O)[nH]c2=O)cc1OC | 1.41 µM (active) | 
COc1ccc(-c2cnc3c(NC=O)cc(-c4ccccc4OC)cn23)cc1OC | inactive | 
Nc1ccc(OC(=O)Nc2ccc(O)cc2)cc1 | 12.6 µM (active) | 
CCCC[C@@H](CNC)NC[C@H](NCCCCC1CCCCC1)C(C)C | 35.5 µM (active) | 
CC(C)(C)c1cc(C(=O)NNc2cc(C(F)(F)F)ccc2Cl)n(Cc2ccccc2)n1 | inactive | 
COc1cccc(NC(=O)CSc2nc3ncc(Br)cc3[nH]2)c1 |  | 193% [at 11.4 µM] (inactive)
O=C(COc1ccc(F)cc1)N/N=C/c1cccc2cccnc12 | 2.82 µM (active) | 

Structure (SMILES) | Potency | activity change, negative = inhibition
CN1CCN(c2ccc(S(=O)(=O)N3CCCCC3)cc2NC(=O)/C=C/c2ccc(Cl)c([N+](=O)[O-])c2)CC1 |  | -27% [at 11.4 µM] (inactive)
O=C(N/N=C/c1ccc(O)cc1O)c1ccncc1 | 3.98 µM (active) | 
COc1cc(C=CC(=O)c2cc(OC)c(OC)c(OC)c2)cc(OC)c1OC | 12.6 µM (active) | 
Cc1ccc(/C=C2/SC(=S)N(CCCC(=O)Nc3cc([N+](=O)[O-])ccc3O)C2=O)cc1 | 28.2 µM (active) | 
CN(C)CCNC(=O)c1ccc(Cl)c2cc3ccccc3nc12 | 10 µM (active) | 
COc1c(C)cccc1C(=O)Nc1ccc(N2CCN(C(=O)c3ccccc3C)CC2)cc1 | 15.8 µM (active) | 
COC(=O)c1ccc(C(=O)Nc2cc(Cl)ccc2Cl)cc1NC(=O)c1ccc(N(C)C)cc1 |  | -1.02% [at 11.4 µM] (inactive)
CC(C)N(C(=O)N1CCN(c2ccnc3cc(Cl)ccc23)CC1)C(C)C | 12.6 µM (active) | 
Cc1[nH]c(=O)c(C(=O)/C=C/c2ccccc2)c2c1CCCC2 | 8.91 µM (active) | 
N#CC1=C(N)N2C(=C(C#N)C1c1ccc(Br)cc1)Nc1ccccc12 (configuration not stated) | 0.631 µM (active) | 
Cc1ccc(NS(=O)(=O)c2ccc(NC(=O)C(C)Sc3ccc(Cl)cc3)cc2)c(C)c1 (configuration not stated) | 25.1 µM (active) | 
CC(C)CC(=O)NC(=S)NNC(=O)c1ccc(NC(=O)C2CCCCC2)cc1 |  | 8.7% [at 11.4 µM] (inactive)
Cc1ccc2nc(-c3ccccc3)nn2c1 | 2 µM (active) | 
COc1ccccc1N(CC(=O)N/N=C(\C)c1ccccc1O)S(=O)(=O)c1ccc(C)cc1 | 11.2 µM (active) | 
CCCCOc1ccc(C(=O)NNC(=S)NC(=O)CC)cc1 | 2.51 µM (active) | 
CCN1CCN(C2=C(NS(=O)(=O)c3ccc(C)cc3)C(=O)c3ccccc3C2=O)CC1 | 3.55 µM (active) | 
O=C(N/N=C\c1cc(Cl)ccc1O)c1ccc(S(=O)(=O)N2CCCCC2)cc1 | 0.316 µM (active) | 
Cc1nc(SCC(=O)Nc2ccc(S(=O)(=O)N3CCOCC3)cc2)c2c(C)c(C)sc2n1 | 2.82 µM (active) | 
Cc1ccc(Nc2c(-c3ccccn3)nc3cccc(C)n23)cc1 | 3.55 µM (active) | 
O=C(N/N=C/c1ccc(O)cc1O)c1ccc(CN2C(=O)c3cccc4cccc2c34)cc1 | 1.78 µM (active) | 
CCOc1ccc(NCc2cccn2-c2nnc(N3CCC(C(=O)NCCCN4CC(C)CC(C)C4)CC3)s2)cc1 (configuration not stated) |  | -19.5% [at 11.4 µM] (inactive)
CCn1c(C)cc(C(=O)COC(=O)c2ccccc2[N+](=O)[O-])c1C | 22.4 µM (active) | 

Structure (SMILES) | Potency | activity change, negative = inhibition
COc1cc(NC(=O)c2cc(-c3ccccc3)nc3c2cnn3C(C)C)cc(OC)c1OC | 3.16 µM (active) | 
CC(=O)Oc1c(Br)cc(N(C(C)=O)S(=O)(=O)c2ccccc2)c2ccccc12 | 15.8 µM (active) | 
OCCNc1c2ccccc2nc2ccccc12 | 20 µM (active) | 
COc1ccc(C(=O)C=CNNC(=O)c2ccc(Cl)cc2)cc1 | 11.2 µM (active) | 
Cc1ccc2[nH]c(=O)c(CN(CCCN(C)C)C(=O)Nc3cccc(Cl)c3)cc2c1 | inactive | 
CC(=O)c1cccc(-c2cnc3c(NC=O)cc(-c4ccccc4F)cn23)c1 |  | -18.2% [at 11.4 µM] (inactive)
COC(=O)N/N=C/c1cn(CC(C)COc2ccccc2)c2ccccc12 (configuration not stated) | 17.8 µM (active) | 
Cc1ccc(OCCCC(=O)NNC(=O)c2ccccn2)cc1 | 11.2 µM (active) | 
Cc1cccn2c(=O)c3cc(C(=O)NCCc4ccccc4)c(=N)n(CCCn4ccnc4)c3nc12 | inactive | 
CN(C)CCC(c1ccc(Br)cc1)c1ccccn1 (configuration not stated) | inactive | 
FC(F)(F)c1cc(-c2ccccn2)nc2cc(-c3ccccc3)nn12 | inactive | 
CCOC(=O)C1CCN(c2ncnc3c2cnn3-c2ccc(Cl)cc2)CC1 | 2.24 µM (active) | 
O=C(NN=Cc1ccc(O)cc1O)c1ccccc1NS(=O)(=O)c1cccs1 | 3.16 µM (active) | 
O=C(CN1CC(c2ccccc2)CC1=O)N/N=C/c1cc(Br)ccc1O (configuration not stated) | 10 µM (active) | 
COc1ccccc1NC(=S)NC(=O)c1ccc(Cn2cc(Br)cn2)cc1 | inactive | 
COc1ccc(/C=N/Nc2cc(N3CCCC3)nc(N3CCCC3)n2)cc1 |  | -17.8% [at 11.4 µM] (inactive)
CC(=NNC(=O)c1ccncc1)c1ccc2ccccc2c1O | 0.794 µM (active) | 
CC(=O)c1ccc(N2CCc3ccccc3C2)c([N+](=O)[O-])c1 | inactive | 
O=C(c1ccc(CS(=O)Cc2ccccc2Cl)o1)N1CCN(c2cccc(Cl)c2)CC1 (configuration not stated) | 20 µM (active) | 
COc1ccc(-c2n(CC(=O)OC3CC(C)CCC3C(C)C)c3ccccc3[n+]2C)cc1 (configuration not stated) | 3.16 µM (active) | 
CC(C)C(=O)NC(c1cccc([N+](=O)[O-])c1)c1ccc2cccnc2c1O (configuration not stated) | 2.82 µM (active) | 
